Results reported in PubChem BioAssay (Tox21).
Records with an inconclusive call do not appear. Where a call stands in place of a potency, no number is given. The source made the active and inactive calls. Calls come from the whole dose curve; as a rule, active = well fitted cell-killing curve with a large enough effect in the repeat runs; inconclusive = weak or mixed curves, or effect the other way; inactive = flat fitted curve, though single readings scatter.

Key:
[1] = cAMP Responsive Elements (CRE) small molecule antagonists, cell-based qHTS assay: qHTS cell viability counter screen (AID 2060913); details: CRE-bla HEK293T viability, CellTiter-Glo luminescence, 5 h; series mostly up to 92.4 µM; note: nearly all actives have a fitted effect of over 40% in size
In short: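 Viability of NKH477-stimulated (0.25 uM final) CRE-bla HEK293T cells is measured by CellTiter-Glo luminescence following 3 hrs compound exposure at 37 C.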

[2] = cAMP Responsive Elements (CRE) small molecule agonists, cell-based qHTS assay: qHTS cell viability counter screen (AID 2060914); details: CRE-bla HEK293T viability, CellTiter-Glo luminescence, 5 h; series mostly up to 92.4 µM;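 note: viability read after 3 h of compound exposure; nearly all actives have a fitted effect of over 50% in size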
In short: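 Cells are seeded and incubated 18 h, treated with compounds in DMSO for 3 h, read for the bla reporter, then given CellTiter-Glo; luminescence is measured after 30 min at room temperature.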
Potency is the fitted concentration of half-maximal effect.

Row | Structure (SMILES) | Potency [1] | Potency [2]
1 | COP(N)(=S)Oc1ccccc1C(=O)OC(C)C (stereo not given) | inactive | –
2 | COc1cc(CC(C)N)c(OC)cc1Br (stereo not given) | inactive | –
3 | Clc1cc(C(Cl)(Cl)Cl)cnc1Cl | inactive | –
4 | N#CC(CCc1ccc(Cl)cc1)(Cn1cncn1)c1ccccc1 (stereo not given) | inactive | –
5 | O=[N+]([O-])c1c2ccccc2cc2ccccc12 | inactive | –
6 | COC[C@@H](NC(C)=O)C(=O)NCc1ccccc1 | inactive | –
7 | CN1C(=O)CCS(=O)(=O)C1c1ccc(Cl)cc1 (stereo not given) | inactive | –
8 | CC1(C)C(C=C(Cl)Cl)C1C(=O)OC(C#N)c1cccc(Oc2ccccc2)c1 (stereo not given) | inactive | –
9 | O=CCCl | inactive | –
10 | Cc1cc(C(F)(C(F)(F)F)C(F)(F)F)ccc1NC(=O)c1cccc(I)c1C(=O)NC(C)(C)CS(C)(=O)=O | inactive | –
11 | CCOP(=O)(SC(C)CC)N1CCSC1=O (stereo not given) | inactive | –
12 | CCOC(=O)CBr | inactive | –
13 | C#C[C@]1(O)CC[C@H]2[C@@H]3CCC4=CC(=O)CCC4=C3C=C[C@@]21CC | inactive | –
14 | O=S(=O)(Cl)c1ccccc1 | inactive | –
15 | N#Cc1nn(-c2c(Cl)cc(C(F)(F)F)cc2Cl)c(N)c1S(=O)C(F)(F)F (stereo not given) | inactive | –
16 | CCCCCCCCCC(=O)O[C@H]1CC[C@H]2[C@@H]3CCC4=CC(=O)CC[C@@H]4[C@H]3CC[C@]12C | inactive | –
17 | Clc1ccc(C(c2ccccc2Cl)C(Cl)(Cl)Cl)cc1 (stereo not given) | inactive | –
18 | CCOC(=O)c1ncn2c1CN(C)C(=O)c1c(I)cccc1-2 | inactive | –
19 | O=S(=O)(c1ccc(Cl)cc1)c1ccc(Cl)cc1 | inactive | –
20 | Oc1cc(Cl)cc(Cl)c1 | inactive | –
21 | FC(F)OC(F)(F)C(F)Cl (stereo not given) | inactive | –
22 | CCCOC(=O)Cc1ccc(OCC(=O)N(CC)CC)c(OC)c1 | inactive | –
23 | Nc1nc(N)nc(N)n1 | inactive | –
24 | CN(C)CCN(C)C | inactive | –

Row | Structure (SMILES) | Potency [1] | Potency [2]
25 | CC(=O)C1CCOC1=O (stereo not given) | inactive | –
26 | CC(C)[C@H](C(=O)O[C@H](C#N)c1cccc(Oc2ccccc2)c1)c1ccc(Cl)cc1 | inactive | –
27 | ClCCCN1CCN(c2cccc(Cl)c2)CC1 | inactive | –
28 | CC1CC(CC2CCC(N)C(C)C2)CCC1N (stereo not given) | inactive | –
29 | CC(=O)O[C@H]1CC[C@@]2(C)C(=CC[C@@H]3[C@@H]2CC[C@]2(C)C(=O)CC[C@@H]32)C1 | inactive | –
30 | CCN(CCO)CCn1c(Cc2ccccc2)nc2c1c(=O)n(C)c(=O)n2C | inactive | –
31 | COS(=O)(=O)c1ccc(C)cc1 | inactive | –
32 | N#CCCO | inactive | –
33 | CCN(CC)c1c([N+](=O)[O-])cc(C(F)(F)F)c(N)c1[N+](=O)[O-] | 54.5 µM (active) | –
34 | O=C(Nc1ccc(F)cc1F)c1cccnc1Oc1cccc(C(F)(F)F)c1 | inactive | –
35 | Cl/C=C\C[N+]12CN3CN(CN(C3)C1)C2 | inactive | –
36 | C[C@]12CC[C@H]3[C@@H](CCC4=CC(=O)CC[C@@H]43)[C@@H]1CC[C@@H]2OC(=O)CCc1ccccc1 | inactive | –
37 | CCOc1cc(Oc2ccc(C(F)(F)F)cc2Cl)ccc1[N+](=O)[O-] | inactive | –
38 | CC(C)C(Nc1ccc(C(F)(F)F)cc1Cl)C(=O)OC(C#N)c1cccc(Oc2ccccc2)c1 (stereo not given) | inactive | –
39 | CC(Cc1ccc(C(C)(C)C)cc1)CN1C[C@@H](C)O[C@@H](C)C1 (stereo not given in full) | inactive | –
40 | CCC[N+]1(C)CCCC1 | inactive | –
41 | CCN(CC)c1ccccc1 | inactive | inactive
42 | Cn1cc(-c2ccccc2)c(=O)c(-c2cccc(C(F)(F)F)c2)c1 | inactive | inactive
43 | CCCCCCCCCCCC#N | inactive | inactive
44 | CCC(C)(C)c1ccc(O)cc1 | inactive | inactive
45 | O=C(O)c1cc(I)cc(I)c1I | inactive | inactive
46 | c1ccc2sc(SNC3CCCCC3)nc2c1 | inactive | inactive
47 | Nc1nc(N)nc(Cl)n1 | inactive | inactive
48 | [O]=[Cr][O][Cr]=[O] | inactive | inactive

Row | Structure (SMILES) | Potency [1] | Potency [2]
49 | CCOP(=S)(OCC)SCSP(=S)(OCC)OCC | inactive | inactive
50 | O=c1[nH]c2ccccc2o1 | inactive | inactive
51 | Oc1cc(Cl)ccc1Cl | inactive | inactive
52 | C=CCCC#N | inactive | inactive
53 | COC(=O)C(C)N(C(=O)c1ccco1)c1c(C)cccc1C (stereo not given) | inactive | inactive
54 | CCCC(C)(COC(N)=O)COC(=O)NC(C)C (stereo not given) | inactive | inactive
55 | Nc1ccc(N=Nc2ccccc2)cc1 | inactive | inactive
56 | Cc1ccc(S(=O)(=O)N[C@@H](CCCCN)C(=O)CCl)cc1 | inactive | inactive
57 | OCCSSCCO | inactive | inactive
58 | CCCC[N+]1(C)[C@@H]2CC(OC(=O)[C@H](CO)c3ccccc3)C[C@H]1[C@@H]1O[C@@H]12 (stereo not given in full) | inactive | inactive
59 | O=c1c(C2CC(c3ccc(-c4ccc(Br)cc4)cc3)Cc3ccccc32)c(O)sc2ccccc12 (stereo not given) | inactive | inactive
60 | CC(C)(C#N)C(C)(C)C#N | inactive | inactive
61 | COC(=O)[C@@H](N)CCCN/C(N)=N/[N+](=O)[O-] | inactive | inactive
62 | CC(CC(C(N)=O)(c1ccccc1)c1ccccc1)N(C)C (stereo not given) | inactive | inactive
63 | N#Cc1c2ccccc2cc2ccccc12 | inactive | inactive
64 | COc1ccc2c(c1OC)C(=O)O[C@@H]2[C@H]1c2cc3c(cc2CCN1C)OCO3 | inactive | inactive
65 | Cc1ccccc1OP(=O)(Oc1ccccc1C)Oc1ccccc1C | inactive | inactive
66 | CCN(CC)C(=O)/C(Cl)=C(\C)OP(=O)(OC)OC | inactive | inactive
67 | CCCC[N+](=O)[O-] | inactive | inactive
68 | CCSC(=O)N(CC)C1CCCCC1 | inactive | inactive
69 | CCCCCCCCCCCCCCCl | inactive | inactive
70 | O=S(=O)(O)C(F)(F)C(F)(F)C(F)(F)C(F)(F)C(F)(F)C(F)(F)F | inactive | inactive
71 | c1ccc(N=Nc2ccccc2)cc1 | inactive | inactive
72 | O=[N+]([O-])c1ccc(Oc2ccc(Cl)cc2Cl)cc1 | inactive | inactive

Row | Structure (SMILES) | Potency [1] | Potency [2]
73 | COC(=O)c1ccccc1S(=O)(=O)NC(=O)Nc1nc(C)nc(OC)n1 | inactive | inactive
74 | CC(=O)[O-].CC(=O)[O-].[Hg+2] | 8.63 µM (active) | 10.9 µM (active)
75 | CC(=O)CCc1ccc2c(c1)OCO2 | inactive | inactive
76 | CCNc1nc(NC(C)C(C)C)nc(SC)n1 (stereo not given) | inactive | inactive
77 | CCCCC(CC)COC(=O)Cl (stereo not given) | inactive | inactive
78 | CCNP(=S)(OC)O/C(C)=C/C(=O)OC(C)C (stereo not given) | inactive | inactive
79 | Clc1ccccc1Cl | inactive | inactive
80 | Clc1ccc(C(Cl)(Cl)Cl)cn1 | inactive | inactive
81 | CCOP(=O)(N=C1SCCS1)OCC | inactive | inactive
82 | O=[N+]([O-])c1ccc2c3c(cccc13)CC2 | inactive | inactive
83 | C=C(C)CN(CC)c1c([N+](=O)[O-])cc(C(F)(F)F)cc1[N+](=O)[O-] | inactive | inactive
84 | Cc1nnc2n1-c1sc(CCc3ccc(CC(C)C)cc3)cc1C(c1ccccc1Cl)=NC2C (stereo not given) | inactive | inactive
85 | COP(N)(=O)SC (stereo not given) | inactive | inactive
86 | C[C@H]1CNCCc2ccc(Cl)cc21 | inactive | inactive
87 | Cc1cccc(C)c1NC(=O)CN1CCCC1=O | inactive | inactive
88 | CCN(CC)C(=O)C(C)Oc1cccc2ccccc12 (stereo not given) | inactive | inactive
89 | CCCC[P+](CC)(CCCC)CCCC (tested in a mixture with another compound) | inactive | inactive
90 | CCN(CC)N=O | inactive | inactive
91 | CCOP(=S)(OCC)SCn1nnc2ccccc2c1=O | inactive | inactive
92 | CCOC(=O)Cc1ccccc1 | inactive | inactive
93 | CC(=O)C(Cl)C(=O)N(C)C (stereo not given) | inactive | inactive
94 | CC1=NNC(=O)N(/N=C/c2cccnc2)C1 | inactive | inactive
95 | COC(=O)c1ccccc1N | inactive | inactive
96 | Oc1cccc2cccnc12 | inactive | inactive

Row | Structure (SMILES) | Potency [1] | Potency [2]
97 | CCN(CC)C(=S)[S-].CCN(CC)C(=S)[S-].[Zn+2] | 6.8 µM (active) | 19.2 µM (active)
98 | CCC1(c2ccccc2)C(=O)N(COC)C(=O)N(COC)C1=O | inactive | inactive
99 | CC(C1CC1)C(O)(Cn1cncn1)c1ccc(Cl)cc1 (stereo not given) | inactive | inactive
100 | CC(=O)O.CC(=O)O.CC(=O)O.CC(=O)O.CC(=O)O.CC(=O)O.CC(=O)O.O.O.[Cr].[Cr].[Cr] | inactive | inactive
101 | COP(=S)(OC)Oc1ccc([N+](=O)[O-])c(C)c1 | inactive | inactive
102 | Oc1ccccc1Br | inactive | inactive
103 | O=c1[nH]c(=O)n(Cl)c(=O)n1Cl | inactive | inactive
104 | COc1cc(OC)nc(Sc2cccc(Cl)c2C(=O)O)n1 | inactive | inactive
105 | CCc1ccccc1C | inactive | inactive
106 | Nc1ccc([As](=O)(O)O)cc1 | inactive | inactive
107 | CN(C)N=O | inactive | inactive
108 | COc1ccc2c3c1O[C@H]1[C@@H](O)C=C[C@H]4[C@@H](C2)N(C)CC[C@@]341 | inactive | inactive
109 | CC(C)(C)C(O)C(Oc1ccc(-c2ccccc2)cc1)n1cncn1 (stereo not given) | inactive | inactive
110 | O=C(O)CF | inactive | inactive
111 | CC(C)=CC1C(C(=O)OCN2C(=O)C3=C(CCCC3)C2=O)C1(C)C (stereo not given) | inactive | inactive
112 | C=C(C#N)CCC#N | inactive | inactive
113 | O=c1[nH]c2ccccc2n1CCCN1CCC(n2c(=O)[nH]c3cc(Cl)ccc32)CC1 | inactive | inactive
114 | CCN(Cc1ccc(Cl)nc1)/C(=C/[N+](=O)[O-])NC | inactive | inactive
115 | CCCCCCCCc1ccc(O)cc1 | inactive | inactive
116 | C[N+](C)(C)CC(=O)O | inactive | inactive
117 | CC(C)(c1ccc(OCC2CO2)cc1)c1ccc(OCC2CO2)cc1 (stereo not given) | inactive | inactive
118 | CC(=O)[C@H]1CC[C@H]2[C@@H]3CC[C@H]4C[C@H](O)CC[C@]4(C)[C@H]3C(=O)C[C@]12C | inactive | inactive
119 | C[N+](C)(C)Cc1ccccc1 | inactive | inactive
120 | CC(C)N(C(=O)COc1nnc(C(F)(F)F)s1)c1ccc(F)cc1 | inactive | inactive
